Experimental findings from PubChem BioAssay AID485270 (The Scripps Research Institute Molecular Screening Center, 2010) are described below.

In general, inhibition refers to the change of the read-out against control, counted positive when it falls.

Hit rate of the full screen: of about 330,000 compounds, about 5,800 (1.8%) were called active. The list comes from a sample in which actives are over-represented; it also holds similar structures and randomly drawn compounds. Unmarked numbers belong to inactive results. Rule as the data show it: active = inhibition mostly above about 38% (no sharp cut-off); inactive = mostly below about 40%.

The target in this experiment is Orexin/Hypocretin receptor type 1 (Homo sapiens) (UniProt O43613). The experiment can be described thus: antagonists of human orexin 1 receptor (OX1R) (AID 485270).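 Also: 0% = agonist challenge alone and 100% = reference antagonist.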 The settings on record: OX1R-expressing cells, FRET antagonist read-out; at 6.6 µM; active compounds read high.
Orexin/Hypocretin receptor type 1 (Homo sapiens), sequence (O43613 whole entry, looked up): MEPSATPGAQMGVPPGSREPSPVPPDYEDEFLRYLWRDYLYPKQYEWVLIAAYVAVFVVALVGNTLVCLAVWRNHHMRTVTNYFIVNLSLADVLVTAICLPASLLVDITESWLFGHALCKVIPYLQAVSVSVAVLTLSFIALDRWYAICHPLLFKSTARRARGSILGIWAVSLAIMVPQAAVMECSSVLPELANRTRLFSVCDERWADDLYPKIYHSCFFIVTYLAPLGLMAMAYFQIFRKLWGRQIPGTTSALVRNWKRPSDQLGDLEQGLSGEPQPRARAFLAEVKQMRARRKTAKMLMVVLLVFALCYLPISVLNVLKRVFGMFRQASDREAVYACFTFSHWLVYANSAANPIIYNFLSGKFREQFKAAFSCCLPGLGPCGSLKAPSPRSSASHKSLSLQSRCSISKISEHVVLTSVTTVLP
Consider `C[C@H](CO)N1C[C@H](C)[C@@H](CN(C)S(=O)(=O)c2ccc(F)cc2)Oc2ccc(NC(=O)CCC(F)(F)F)cc2C1=O`, for which the inhibition was 9.27%. Under `O=C(NCC1CC1)c1onc(CSc2ccccc2)c1C(=O)NCC1CC1` stands 28.4%; under `Cc1ccc(NC(=O)C2CCC(C(C)(C)C)CC2)cc1S(=O)(=O)N1CCOCC1` (stereo unspecified), 13.3%. To `COc1ccc(CNC(=O)c2cc3c(=O)n4ccccc4nc3n(CC3CCCO3)c2=N)cc1` (stereo unspecified) belongs 54.9% (active).

Consider `COc1ccc(CNC(=O)C(NS(=O)(=O)c2cccc3nsnc23)C(C)C)cc1` (stereo unspecified), for which the inhibition is 26.5%. Under `CCC(=O)N(C)C(c1ccccc1Cl)c1nnnn1-c1c(C)cccc1C` (stereo unspecified) stands 74.2% (active). Take `O=C(CNC(=O)c1n[nH]c2ccccc12)Nc1cc(Cl)ccc1Cl`: the inhibition is 11.3%. Under `CC(=O)Nc1ccc(S(=O)(=O)NCC(=O)OCC(=O)c2ccc[nH]2)cc1` stands 7.15%; under `Cc1onc(-c2ccccc2Cl)c1C(=O)NCCn1ccc2ccccc21`, 69.4% (active). Under `CCOc1ncccc1C(=O)Nc1ccc2c(c1)OCCO2` stands 14.1%; under `Cc1cc(C)nc(NC(=O)Nc2ccccc2C(F)(F)F)n1`, 19.6%; under `NS(=O)(=O)c1ccc(CNC(=O)c2ccc(Cl)cc2[N+](=O)[O-])cc1`, 70.7% (active). To `c1ccc(-c2cc(-c3ccccc3)[nH]n2)cc1` belongs 10.7%; to `CCN([C@H](CO)C(C)C)S(=O)(=O)c1ccccc1Br`, 8.87%. On to `Cn1nccc1C(=O)NC1CCCc2c1cnn2-c1ccccc1F` (stereo unspecified), for which the inhibition was 26.4%. To `Cc1cc(NC(=O)CSc2ncc(C(F)(F)F)cc2Cl)no1` belongs 0.5%. Under `CC(Sc1ccccc1F)C(=O)Nc1cccc(S(=O)(=O)N2CCOCC2)c1` (stereo unspecified) stands 9.63%; under `Cc1nc2nc(SCC(=O)Nc3cccc(F)c3)[nH]c2cc1Br`, 57.5% (active). In the case of `CCN(CC)CCN1C(=O)C(=O)/C(=C(/O)c2ccc(OC)c(OC)c2)C1c1ccccn1` (stereo unspecified), the inhibition is 51.5% (active).

`COc1ccc(-c2nc3cnccn3c2NC2CCCCC2)cc1-c1cccc(Cl)c1`: the inhibition is 14.3%. To `Cc1noc(C)c1S(=O)(=O)N(C)C[C@H]1Oc2ccc(NC(=O)C3CC3)cc2C(=O)N([C@H](C)CO)C[C@@H]1C` belongs 3.87%; to `CC(C)n1cnc2c(NCc3ccccc3)cc(OCC3CCN(C)CC3)cc21`, 19.4%.

Turning to `Cc1ccc(NC(=O)CSc2nnc(-c3cnccn3)n2Cc2ccco2)cc1C`, the inhibition was 18.9%. As to `COc1ccccc1C(=O)COC(=O)COc1ccc(C#N)cc1`, the inhibition was 5.7%.

In the case of `Cc1cc(C(=O)Cn2cnc3cc([N+](=O)[O-])ccc3c2=O)c(C)n1CC1CCCO1` (stereo unspecified), the inhibition was 53.2%. In the case of `O=C(COC(=O)COc1ccccc1F)Nc1cccc(S(=O)(=O)N2CCCCC2)c1`, the inhibition was -4.71%.

Regarding `Cc1nnsc1C(=O)N/N=C/c1ccccc1Cl`, the inhibition is 3.68%. With `O=C(NN=Cc1ccc(N2CCOCC2)cc1)c1cc2ccccc2cc1O`, the inhibition is 8.04%. Turning to `C=CCC[C@@H](Cc1ccc(F)cc1)C(=O)OC[C@H](Cc1c[nH]c2ccccc12)NC(=O)[C@@H](CC=C)CC(=O)N(CCO)Cc1ccccc1`, the inhibition was 7.48%.

On to `CC[C@]12c3[nH]c4ccc(Cl)cc4c3CCN1C(=O)[C@@H](CC(=O)NCCCOC)C[C@@H]2C(=O)N1CCN(C(=O)c2ccco2)CC1`, for which the inhibition was 1.35%. To `CSc1ccccc1OCc1cc(C(=O)N(C)CCc2c(C)n[nH]c2C)no1` belongs 43.7% (active); to `O=C(CSc1nc2ccccc2c(=O)n1Cc1ccc(F)cc1)NCC1CCCO1` (stereo unspecified), 4.49%. As to `O=C(OCC(=O)N1CCN(C(=O)c2ccco2)CC1)c1c(Cl)cccc1Cl`, the inhibition is 9.98%. In the case of `COCC(=O)N=Nc1c(O)[nH]c2ccccc12`, the inhibition was 68.8% (active). As for `O=C(CNC(=O)c1ccco1)NNC(=O)c1ccc(Br)cc1`, the inhibition was 1.51%. On to `CC(C)(C)OC(=O)CNC(=O)c1[nH]cnc1C(=O)N[C@@H](CCCCN)C(=O)OC(C)(C)C`, for which the inhibition is 10.9%. To `Cc1noc(C)c1NC(=O)Nc1ccc2c(c1)C(=O)N([C@H](C)CO)C[C@H](C)[C@@H](CN(C)C(=O)Nc1ccccc1)O2` belongs -3.75%; to `CC(C)(C)NS(=O)(=O)NC(=O)C1=C(N2CCCC2)COC1=O`, -2.54%; to `O=C(CN1C(=O)S/C(=C\c2ccccc2F)C1=O)NCCCn1ccnc1`, 20.4%. Regarding `Cc1ccccc1NC(=O)Cn1c(=O)n(CC2CCCO2)c(=O)c2ccccc21` (stereo unspecified), the inhibition was 15.6%. Under `O=C(Cn1cnc2c(OCc3ccccc3)ncnc21)NCCCn1ccnc1` stands -0.28%. To `CN1CN(C)c2ccc([N+](=O)[O-])c3cccc1c23` belongs 44.5% (active). To `COc1ccc(NC(=O)Nc2ccc3c(c2)C(=O)N([C@H](C)CO)C[C@H](C)[C@@H](CN(C)C(=O)Nc2ccc4c(c2)OCO4)O3)cc1` belongs 8.87%. For the compound `O=C1C=CN2CCCC2CC1` (stereo unspecified), the inhibition is 13.3%.

Take `Cc1onc(-c2c(F)cccc2Cl)c1C(=O)OCC(=O)N1C(C)CCCC1C` (stereo unspecified): the inhibition is 17.2%. For the compound `CCNC(=S)N1CCN(S(=O)(=O)c2ccc(Cl)s2)CC1`, the inhibition was 13.3%. For the compound `Cc1cccc(NC(=O)C2CCN(S(=O)(=O)c3cccc4cccnc34)CC2)c1`, the inhibition was 7.8%.

Take `O=c1ccc2c(-c3ccccc3S(=O)(=O)O)c3ccc(O)c(O)c3oc-2c1O`: the inhibition is 55.9% (active). Consider `O=C(NCc1cccnc1)c1cc(S(=O)(=O)N2CCOCC2)c(Cl)cc1Cl`, for which the inhibition was 2.88%.

Consider `CC(C)N(Cc1ccccc1)C(=O)COC(=O)c1ccccc1SCC(=O)N1CCCC1`, for which the inhibition was 60.6% (active). To `COc1cccc(NC(=O)COc2cccnc2[N+](=O)[O-])c1` belongs 17.9%. To `COc1cc(C(=O)NCC(=O)N2CC=C(c3ccccc3)CC2)cc(OC)c1OC` belongs 13.7%; to `O=C(CCCN1C(=O)c2cccc3cccc(c23)C1=O)N1CCN(Cc2ccc3c(c2)OCO3)CC1`, 52.3%. Turning to `C/C=C/c1ccc(OCC(=O)NNC(=O)CN(C)S(=O)(=O)c2ccc(C)cc2)c(OC)c1`, the inhibition is 0.57%. Take `O=C(Nc1ccccc1)N1CCN(C(=O)Nc2ccccc2)CC1`: the inhibition was 7.94%.

As to `Nc1c(-c2ccc(F)cc2)cnc2ncnn12`, the inhibition is 7.26%.
